Where “and” joins values, the source holds several entries; their conditions need not be identical. Identical values can stand only once. Inconclusive results are not listed. Where a call stands in place of a potency, no number is given. Calls of active or inactive are those of the source. Unless noted, calls come from the whole dose curve; as a rule, active = well fitted curve in the direction sought with a large enough effect; inconclusive = small, poorly fitted or top-dose-only effect, or another doubt; inactive = no such curve, though single readings can be large; an effect the other way counts as inactive or inconclusive.
Key:
[1] = Validation of Assay for Modulators of Lamin A Splicing (AID 1459; active = well fitted curve in the direction sought with a large enough effect in the signal ratio; the % refers to the signal ratio;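 note: cells exposed to compound for two days before reading; ratio rise marks activators and ratio drop marks inhibitors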)
Summary of the method: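 Splicing correction is reported by an EGFP-containing lamin A minigene in stably transfected S3 HeLa cells, while DsRed2 controls for viability and nonspecific signal. Cells are exposed to compounds for 48 hrs before the GFP over RFP ratio is taken.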

[2] = qHTS Assay for Lipid Storage Modulators (AID 1519; calls by dose curve); settings: Drosophila S3 cells, BODIPY lipid droplet/cell ratio, laser cytometry, cells loaded with oleic acid
Summary of the method: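 Cells seeded at 5,000 per well were treated with compounds over a concentration series and loaded with oleic acid (400 uM, as added). Lipid droplet fluorescence (488 nm excitation, 500-530 nm channel) was read by laser-scanning cytometry and normalized to 20 uM Triacsin C.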

[3] = target: DNA repair nuclease/redox regulator APEX1 (Homo sapiens) (UniProt P27695); experiment: qHTS Validation Assay for Inhibitors of the Human Apurinic/apyrimidinic Endonuclease 1 (APE1) (AID 1705; note: potency is the fitted concentration of half-maximal effect;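 for activity change, negative = inhibition: TAMRA fluorescence gain over two minutes as APE1 cuts a quenched THF abasic duplex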)
DNA repair nuclease/redox regulator APEX1 (Homo sapiens), sequence (P27695 whole entry, looked up): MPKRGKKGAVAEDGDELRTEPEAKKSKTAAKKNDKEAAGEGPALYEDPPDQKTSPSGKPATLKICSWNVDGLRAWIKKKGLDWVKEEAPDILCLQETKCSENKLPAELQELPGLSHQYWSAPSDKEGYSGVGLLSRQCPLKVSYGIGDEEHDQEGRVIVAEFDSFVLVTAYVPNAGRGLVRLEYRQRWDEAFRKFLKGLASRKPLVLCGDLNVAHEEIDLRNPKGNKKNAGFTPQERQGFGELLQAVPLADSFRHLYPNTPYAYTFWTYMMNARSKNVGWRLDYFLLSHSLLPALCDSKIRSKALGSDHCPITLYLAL
Summary of the method: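 Endonuclease activity of human APE1 is followed as dequenching when the enzyme incises a tetrahydrofuran abasic site in a short duplex labelled 5'-TAMRA/3'-BHQ-2 (50 nM final), after 15 min enzyme–compound preincubation at room temperature.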

[4] = Counterscreen for APE1 Inhibitors: Fluorescent Dye Displacement Validation Assay (AID 1707); note: potency is the fitted concentration of half-maximal effect
Summary of the method: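 Reaction mixture of 250 nM Thiazole Orange and 50 nM double-stranded abasic-site DNA was dispensed, compounds were pin-transferred, and fluorescence was read at endpoint (480 nm ex, 540 nm em). Reduced fluorescence indicated dye displacement by DNA binding.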

[5] = target: Endonuclease 4 (Escherichia coli (strain K12)) (UniProt P0A6C1); experiment: Counterscreen for APE1 Inhibitors: qHTS Validation Assay for Inhibitors of Endonuclease IV (AID 1708); note: potency is the fitted concentration of half-maximal effect
Summary of the method: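 The reaction buffer contained 50 mM Tris-HCl pH 7.5, 50 mM NaCl, 2 mM MgCl2, 1 mM DTT and 0.01% Tween-20. Incision of a 50 nM fluorophore/quencher THF substrate by 2 nM enzyme was measured kinetically.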

[6] = qHTS for differential inhibitors of proliferation of Plasmodium falciparum line 7G8 (AID 1815);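 note: parasite growth measured after three days of incubation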; note: potency is the fitted concentration of half-maximal effect
[7] = qHTS for differential inhibitors of proliferation of Plasmodium falciparum line GB4 (AID 1816); settings: Potency: Plasmodium falciparum GB4 proliferation inhibition;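 note: parasite growth measured after 72 h incubation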; note: potency is the fitted concentration of half-maximal effect
[8] = qHTS for differential inhibitors of proliferation of Plasmodium falciparum line 3D7 (AID 1876);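 note: parasite growth measured after three days of culture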
[9] = target: alpha-glucosidase (Oryza sativa, rice) (UniProt Q653V4); experiment: Counterscreen for Glucocerebrosidase Inhibitors: qHTS Assay for Rice alpha-Glucosidase at pH 5.0 (AID 997)
Summary of the method: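 Endpoint fluorogenic assay at pH 5.0: compounds (0.7 nM to 77 uM) titrated against 4 nM rice enzyme and 400 uM 4-MU-alpha-glucoside for 20 min at room temperature; NaOH/glycine stop, read ex 365/em 440 nm, Hill-fitted AC50.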

[10] = measured here: cell count channel max response
[11] = measured here: lipid channel max response

| Compound | outcome [1] | activity change, negative = inhibition ([2]; at 57.5 µM (top of the series)) | max response [2, 10] | max response [2, 11] | Potency [3] | Potency [4] | Potency [5] | Potency [6] | Potency [7] | Potency [8] | outcome [9] | activity change, negative = inhibition ([2]; at 25.7 µM (top of the series)) |
| --- | --- | --- | --- | --- | --- | --- | --- | --- | --- | --- | --- | --- |
| N[C@@H](CCC(=O)N[C@H](CSN=O)C(=O)NCC(=O)O)C(=O)O | inactive | 0.446% (inactive) | -20.1% | -19.6% | inactive | inactive | inactive | inactive | inactive | inactive | – | – |
| Cn1c(=O)c2c(nc(/C=C/c3cccc(Cl)c3)n2C)n(C)c1=O | inactive | -4.15% (inactive) | -60.2% | -62% | inactive | inactive | inactive | 10 µM (active) | – | – | – | – |
| NC1C=CC=C(C(=O)O)C1 (centres undefined) | inactive | 2.8% (inactive) | 4.79% | -17.7% | inactive | inactive | inactive | inactive | inactive | inactive | – | – |
| COc1cc(C(O)CO)ccc1O (centres undefined) | inactive | -0.467% (inactive) | -50.8% | -49.3% | inactive | inactive | inactive | inactive | inactive | inactive | – | – |
| N=C(N)c1ccccc1 | inactive | 0.991% (inactive) | 9.53% | 1.79% | inactive | inactive | inactive | inactive | inactive | inactive | inactive | – |
| C=CCN1CCc2cc(O)c(O)cc2C(c2ccccc2)C1 (centres undefined) | inactive | 0.997% (inactive) | -6.45% | -5.19% | inactive | inactive | inactive | 11.2 µM (active) | 12.6 µM (active) | – | – | – |
| O=C(O)C1=CCNCC1 | inactive | 1.16% (inactive) and 3.31% (inactive) | -10.7% and 4.5% | -10.6% and 21.6% | inactive | inactive | inactive | inactive | inactive | inactive | inactive | – |
| CC(=O)/C(C)=N/O | inactive | 2.05% (inactive) | 5.13% | 6.8% | inactive | inactive | inactive | inactive | inactive | inactive | – | – |
| O=C(O)C1CCCNC1 (centres undefined) | inactive | 0.3% (inactive) | 0.529% | 0.762% | inactive | inactive | inactive | inactive | inactive | inactive | – | – |
| C#CCn1c(=O)c2c(ncn2C)n(C)c1=O | inactive | 2.4% (inactive) | -11.8% | -10.7% | inactive | inactive | inactive | inactive | inactive | inactive | inactive | – |
| COc1ccc(C(=O)NCc2cccnc2)cc1C(=O)NCc1cccnc1 | inactive | 1.17% (inactive) | -2.62% and -3.84% | -2.28% and -1.65% | – | inactive | inactive | – | inactive | inactive | inactive | 1.2% (inactive) |
| NCCS(=O)O | inactive | -6.29% (inactive) and 1.76% (inactive) | -10.2% and 4.71% | -16.1% and 6.07% | inactive | inactive | inactive | inactive | inactive | inactive | inactive | – |
| Cc1cc2c(cc1Cl)N(C(=O)Nc1ccnc3ccccc13)CC2 | inactive | 3.56% (inactive) | 57.9% | 64% | inactive | inactive | inactive | inactive | inactive | inactive | inactive | – |
| CCCn1c(=O)c2c(ncn2C)n(CCC)c1=O | inactive | -2.98% (inactive) | -22.4% | -33.5% | inactive | inactive | inactive | inactive | inactive | inactive | inactive | – |
| NC1CONC1=O (centres undefined) | inactive | 9.95% (inactive) and 0.344% (inactive) | 9.83% and -1.76% | 24% and -1.09% | inactive | inactive | inactive | inactive | inactive | inactive | – | – |
| CC(N)=NCCCC[C@@H](N)C(=O)O | inactive | -0.966% (inactive) | 1.29% | 2.75% | inactive | inactive | inactive | inactive | inactive | inactive | – | – |
| CCCCCC(O)CCCC(=O)O (centres undefined) | inactive | 0.833% (inactive) | -25.3% | -24.6% | inactive | inactive | inactive | inactive | inactive | inactive | – | – |
| COc1ccc(-c2ccc(N)[n+](CCCC(=O)O)n2)cc1 | inactive | – | 3.21% | 7.04% | inactive | inactive | inactive | inactive | inactive | inactive | inactive | -0.132% (inactive) |
| O=C(O)C1CCNCC1 | inactive | -0.0209% (inactive) | 11.3% | 10% | inactive | inactive | – | – | – | – | inactive | – |
| O=C(O)[C@H]1NCCC[C@H]1C(=O)O | inactive | -1.57% (inactive) | -48.8% | -48.9% | inactive | – | inactive | inactive | inactive | inactive | – | – |
| Cc1nc(N=Nc2cc(S(=O)(=O)O)c3cc([N+](=O)[O-])cc(S(=O)(=O)O)c3c2)c(COP(=O)(O)O)c(C=O)c1O | inactive | -4.26% (inactive) | 6.63% | 4.35% | 2.82 µM (active) | 10 µM (active) | 15.8 µM (active) | – | – | inactive | inactive | – |
